The record followed here is PubChem BioAssay AID652042 (Broad Institute, 2013).

The structures appear in SMILES notation. Out of some 1,100 compounds screened, about 350 (32%) were called active. No rule for the calls is given here. These entries were drawn from the full list. Where a call stands in place of a potency, no number is given. Potency and affinity values are given separately.

A short description of this test: viability loss in CEM21 cells – cell-based, CellTiter-Glo luminescence, cherry-picked, cytotoxicity control for viral fusion inhibitor project, dose response (AID 652042). To be noted: CellTiter-Glo ATP luminescence, 24 h; series mostly up to 35 µM.
Consider `Cc1ccc(CSCCNC(=O)c2ccc(Cl)c(S(=O)(=O)N3CCOCC3)c2)cc1`, for which the activity change, negative = cytotoxicity entry was “inactive”.

`COc1ccc(OC)c(-c2cc(C(=O)Nc3c(C)nn(Cc4ccc(Cl)cc4)c3C)no2)c1`: the activity change, negative = cytotoxicity entry is “inactive”.

For the compound `COc1ccc([C@@H]2[C@@H]3C(=O)N(C(C)(C)C)C(=O)[C@@H]3[C@]3(CC(C)C)C(=O)N(c4ccc(C(F)(F)F)cc4)C(=O)N23)cc1`, the activity change, negative = cytotoxicity result was “inactive”.

On to `CC1(C(=O)NCc2ccc3c(c2)OCO3)CCN1Cc1csc2ccccc12` (stereo not drawn), for which the activity change, negative = cytotoxicity result was “inactive”.

Consider `O=C(c1ccc(Cl)s1)N1CCN(c2nc3ccccc3s2)CC1`, for which the activity change, negative = cytotoxicity result is “inactive”.

As to `CC1CCc2c(sc3ncnc(N4CCOCC4)c23)C1` (stereo not drawn), the activity change, negative = cytotoxicity result is “inactive”.

On to `CCN1C(=O)[C@H]2[C@@H](c3ccc(C)cc3)N3C(=O)N(c4ccc(C(F)(F)F)cc4)C(=O)[C@@]3(CC(C)C)[C@H]2C1=O`, for which the activity change, negative = cytotoxicity result was “inactive”.

Take `CCOc1c(C)cnc2c1c(=O)n(Cc1ccc(Cl)cc1)c(=O)n2C`: the activity change, negative = cytotoxicity entry was “inactive”.

`Cc1ccc2cc(C#N)c(NCCNC(=O)C3CC3)nc2c1C`: the activity change, negative = cytotoxicity result is “inactive”.

For the compound `COc1ccc(S(=O)(=O)Nc2ccc3c(c2)CC(=O)N([C@@H](C)CO)C[C@H](C)[C@H](CN(C)S(=O)(=O)c2cccs2)O3)cc1`, the activity change, negative = cytotoxicity result was “inactive”.

As for `CCCc1cc(C(=O)NCc2ccc(OC)cc2)no1`, the activity change, negative = cytotoxicity result was “inactive”.

On to `COc1ccc(CCC(C)NCc2cc(OC)cc(OC)c2)cc1` (stereo not drawn), for which the activity change, negative = cytotoxicity result was “inactive”.

For the compound `Cc1ccc(OCCN2CCN(c3ncnc4sc(C)c(C)c34)CC2)cc1`, the activity change, negative = cytotoxicity result is “inactive”.

With `COc1cc(C(=O)N2CCN(c3ncnc4sc(C)c(C)c34)CC2)cc(OC)c1OC`, the activity change, negative = cytotoxicity entry is “inactive”.

`CN(C)C(=O)C[C@H]1C[C@@H]2c3cc(NC(=O)NC4CCCCC4)ccc3O[C@@H]2[C@H](CO)O1`: the activity change, negative = cytotoxicity entry was “inactive”.

Take `CCN(C[C@H]1N[C@@](C)(C(=O)OC)[C@H]2C(=O)N(Cc3ccccc3)C(=O)[C@@H]12)C(=O)c1ccc(C(C)(C)C)cc1`: the activity change, negative = cytotoxicity result is “inactive”.

In the case of `O=C(Nc1ccc(Oc2ccccc2)cc1)c1csc([C@H]2C[C@H](O)[C@@H](CO)O2)n1`, the activity change, negative = cytotoxicity result was “inactive”.

On to `c1csc(CNc2ncnc3sccc23)c1`, for which the activity change, negative = cytotoxicity result is “inactive”.

For the compound `CCN(CC(=O)Nc1cc(Cl)ccc1C)C(=O)c1ccc(=O)n(Cc2ccccc2)n1`, the activity change, negative = cytotoxicity entry is “inactive”.

In the case of `O=C(NCC(=O)N1CCN(c2ncccn2)CC1)c1ccccc1OC(F)F`, the activity change, negative = cytotoxicity result was “inactive”.

For `O=C(Nc1ccc(N2CCN(C(=O)c3ccccc3)CC2)c(Cl)c1)c1cccnc1`, the activity change, negative = cytotoxicity entry was “inactive”.

Consider `O=C(CCCn1c(=S)[nH]c2cc3c(cc2c1=O)OCO3)N1CCN(c2ccc(Cl)cc2)CC1`, for which the activity change, negative = cytotoxicity result was “inactive”.

Regarding `S=c1[nH]cc(-c2ccccc2)n1-c1cccc(Cl)c1`, the activity change, negative = cytotoxicity entry is “inactive”.

`CCOc1ccc(NC2c3ccccc3C(=O)N2Cc2ccco2)cc1` (stereo not drawn): the activity change, negative = cytotoxicity entry is “inactive”.

For `CC1CN(S(=O)(=O)c2cc(C(=O)NCCC3=CCCCC3)ccc2Cl)CC(C)O1` (stereo not drawn), the activity change, negative = cytotoxicity is -1.11% [at 8 µM] (inactive).

With `COc1ccc(Cl)cc1NC(=O)Nc1cnccn1`, the activity change, negative = cytotoxicity result is “inactive”.

Turning to `COc1ccc(OCC(=O)Nc2cc(-c3nn(C)c(=O)c4ccccc34)ccc2OC)cc1`, the activity change, negative = cytotoxicity result was “inactive”.

Consider `COC(=O)[C@@]1(Cc2ccccc2)[C@H]2C(=O)N(Cc3ccccc3)C(=O)[C@H]2[C@H]2CN=C(SCc3ccc(C#N)cc3)N21`, for which the activity change, negative = cytotoxicity entry is “inactive”.

For the compound `O=C(CN1C(=O)c2ccccc2S1(=O)=O)c1ccc2c(c1)OCCCO2`, the activity change, negative = cytotoxicity entry was “inactive”.

Consider `Cc1oc(-c2ccccc2F)nc1CN1CCC(C(=O)NCCC2=CCCCC2)CC1`, for which the activity change, negative = cytotoxicity result was “inactive”.

As for `CCc1ccc(-c2nc(CN3CCC(C(=O)NCCc4ccc(OC)c(OC)c4)CC3)c(C)o2)cc1`, the activity change, negative = cytotoxicity entry was “inactive”.

On to `CN1CC(c2ccccc2)C2(COc3ccccc3C2=O)C12C(=O)Nc1ccccc12` (stereo not drawn), for which the activity change, negative = cytotoxicity result is “inactive”.

`COc1ccccc1S(=O)(=O)n1cc(Cc2ccccc2)c(N)n1`: the activity change, negative = cytotoxicity entry was “inactive”.

With `CCOC(=O)c1c(CSc2ccccc2)oc2cc(Br)c(O)c(CN(C)C)c12`, the activity change, negative = cytotoxicity entry is “inactive”.

On to `CC(=O)C1=C(C)NC(=S)NC1c1ccccc1` (stereo not drawn), for which the activity change, negative = cytotoxicity entry was “inactive”.

As to `c1ccc2c(c1)ncn2CCCCOc1ccc2c(c1)CCC2`, the activity change, negative = cytotoxicity is 1.14% [at 8 µM] (inactive).

`CC1CCN(C(=O)c2ncn3c2C(=O)NC[C@@H]3C)CC1`: the activity change, negative = cytotoxicity result is “inactive”.

For `C[C@H]1CNC(=O)c2c(C(=O)N3CCN(c4ccccc4)CC3)ncn21`, the activity change, negative = cytotoxicity entry was “inactive”.

Turning to `Cc1ccc(NS(=O)(=O)c2cc(C(=O)N(C)C3CCN(C)CC3)ccc2Cl)cc1Cl`, the activity change, negative = cytotoxicity result was “inactive”.

As to `Cn1c(CN2CCCCC2)nc2cc(NC(=O)c3ccc(Cl)cc3)ccc21`, the activity change, negative = cytotoxicity entry was “inactive”.

In the case of `COc1ccc2[nH]c(=O)c(CN(Cc3nnnn3Cc3ccccc3)CC3CCCO3)cc2c1` (stereo not drawn), the activity change, negative = cytotoxicity entry is “inactive”.

Take `COc1ccc(OCC(=O)Nc2ccccc2N2CCCCC2)cc1`: the activity change, negative = cytotoxicity result was “inactive”.

`CCC(C)(C)NC(=O)C(c1ccccc1F)N(Cc1ccco1)C(=O)c1csnn1` (stereo not drawn): the activity change, negative = cytotoxicity result is “inactive”.

As to `CO[C@@H]1CN(C)C(=O)c2cc(NC(=O)Nc3ccc(Cl)cc3)ccc2OC[C@H](C)N(C)C[C@H]1C`, the activity change, negative = cytotoxicity result was “inactive”.

`CC[C@@]1(C(=O)OC)N[C@H](CN(C)C(=O)Nc2ccc(F)cc2)[C@@H]2C(=O)N(Cc3ccccc3)C(=O)[C@@H]21`: the activity change, negative = cytotoxicity result was “inactive”.

As to `Cc1nc2sc(C(c3ccco3)N3CCC(Cc4ccccc4)CC3)c(O)n2n1` (stereo not drawn), the activity change, negative = cytotoxicity entry is “inactive”.

For the compound `CN(C)C(=O)C[C@@H]1C[C@H]2c3cc(NS(=O)(=O)c4ccc(F)cc4)ccc3O[C@H]2[C@H](CO)O1`, the activity change, negative = cytotoxicity result was “inactive”.

On to `Clc1ccc(-c2csc3ncnc(NCCN4CCOCC4)c23)cc1`, for which the activity change, negative = cytotoxicity result is “inactive”.

`O=C(CN1CCN(Cc2ccc(Cl)cc2)C1=O)NCCCN1CCN(c2ccc(F)cc2)CC1`: the activity change, negative = cytotoxicity result was “inactive”.

For the compound `CC(C)CN(C(=O)c1ccc(S(=O)(=O)N2CCCCC2)cc1)C1CCS(=O)(=O)C1` (stereo not drawn), the activity change, negative = cytotoxicity result is “inactive”.

On to `CC[C@@]12C(=O)N(c3ccc(C)cc3)C(=O)N1[C@H](c1ccc(Br)cc1)[C@@H]1C(=O)N(C(C)(C)C)C(=O)[C@@H]12`, for which the activity change, negative = cytotoxicity entry is “inactive”.

In the case of `O=c1[nH]c(=O)n([C@H]2C[C@H](O)[C@@H](CO)O2)cc1F`, the activity change, negative = cytotoxicity entry was “inactive”.

Consider `CCOc1ccc(OCc2cccc(C(=O)N3CCOCC3)c2)cc1`, for which the activity change, negative = cytotoxicity result is “inactive”.

As for `CC(C)(COC(=O)C(c1ccccc1)c1ccccc1)CN1CCOCC1`, the activity change, negative = cytotoxicity result was “inactive”.

As for `COc1ccc(C(O)(C2CCCCC2)C(CN2CCOCC2)c2ccccc2)cc1` (stereo not drawn), the activity change, negative = cytotoxicity result is “inactive”.

Turning to `CCOc1ccc(C(=O)C2CCN(CC(=O)Nc3ccccc3N3CCOCC3)CC2)cc1`, the activity change, negative = cytotoxicity result is “inactive”.

For the compound `CCCNC(=O)c1ccccc1NC(=O)c1ccccc1N(C)S(=O)(=O)c1ccccc1`, the activity change, negative = cytotoxicity entry was “inactive”.

Take `Cc1[nH]nc2ncc(C(=O)c3ccccc3O)cc12`: the activity change, negative = cytotoxicity entry was “inactive”.
